From PubChem BioAssay (NCI)
About 79,000 compounds went through this panel and 15% of them were active in at least one assay; those are over-represented in the sample as a whole. A number with no mark means an inactive call. The source made the active and inactive calls. Rule as the data show it: active = growth inhibition above about 70%; inactive = the rest.

How the values were obtained:
[1] = NCI Yeast Anticancer Drug Screen. Data for the rad52 strain (AID 147);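 also: 0% = growth of vehicle-treated control cultures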; details: S. cerevisiae rad52 mutant growth inhibition, active compounds read high
Outline: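 Yeast strain carrying a DNA damage repair alteration was exposed to test compounds. Growth inhibition was measured relative to vehicle-treated controls.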

[2] = NCI Yeast Anticancer Drug Screen. Data for the wt1 strain (AID 149);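 also: 0% = growth of vehicle-treated wt1 cultures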; details: S. cerevisiae wt1 strain (SPY 50644) growth inhibition, active compounds read high
Outline: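 Vehicle-normalised growth inhibition; strain wt1; compound exposure.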

[3] = NCI Yeast Anticancer Drug Screen. Data for the rad50EPP+ strain (AID 151);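 also: 0% = growth of vehicle-treated control cultures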; details: S. cerevisiae rad50 mutant strain, active compounds read high
Outline: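 Yeast strain carrying rad50 alteration (rad50EPP+) exposed to compounds; growth inhibition measured relative to vehicle-treated controls.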

[4] = NCI Yeast Anticancer Drug Screen. Data for the mgt1 strain (AID 153); details: S. cerevisiae mgt1 mutant growth inhibition, active compounds read high
Outline: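 Yeast mgt1 strain (DNA repair/cell-cycle alteration panel) exposed to compounds; growth inhibition measured relative to vehicle-treated controls.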

[5] = NCI Yeast Anticancer Drug Screen. Data for the rad50 strain (AID 155);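 also: 0% = growth of vehicle-only cultures of the same strain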; details: S. cerevisiae rad50 strain growth inhibition, active compounds read high
Outline: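 A DNA repair-deficient yeast mutant serves as the test organism; compound-induced growth inhibition is calculated against vehicle-treated cells.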

[6] = NCI Yeast Anticancer Drug Screen. Data for the mec2-1 strain (AID 157); details: S. cerevisiae mec2-1 strain, active compounds read high
Outline: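 mec2-1 yeast strain, carrying an alteration in DNA damage repair or cell cycle control, was exposed to compounds; growth inhibition was measured relative to vehicle-treated controls.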

[7] = NCI Yeast Anticancer Drug Screen. Data for the rad14 strain (AID 159);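 also: 0% = growth of vehicle-treated control cultures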; details: S. cerevisiae rad14 strain growth inhibition, active compounds read high
Outline: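 Vehicle-treated cultures served as the baseline for growth inhibition of a DNA repair-mutant yeast strain exposed to each compound.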

[8] = NCI Yeast Anticancer Drug Screen. Data for the sgs1 mgt1 strain (AID 161);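 also: 0% = growth of cultures given vehicle only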; details: S. cerevisiae sgs1 mgt1 strain, active compounds read high
Outline: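 Yeast cells carrying a defined DNA-repair defect were exposed to test compounds. Growth inhibition was measured relative to vehicle-treated controls.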

[9] = NCI Yeast Anticancer Drug Screen. Data for the CLN2oe strain (AID 163);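 also: 0% = growth of vehicle-only control cultures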; details: S. cerevisiae CLN2oe strain, active compounds read high
Outline: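 Yeast cells carrying a defined cell-cycle control alteration were exposed to test compounds. Growth inhibition was scored against vehicle-treated control cultures.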

[10] = NCI Yeast Anticancer Drug Screen. Data for the cln2 rad14 strain (AID 165);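 also: 0% = growth equal to vehicle treated cultures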; details: S. cerevisiae cln2 rad14 strain, active compounds read high
Outline: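 Yeast carrying cln2 and rad14 alterations (cell cycle control and DNA damage repair) were exposed to compounds. Growth inhibition was measured against vehicle-treated controls.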

[11] = NCI Yeast Anticancer Drug Screen. Data for the bub3 strain (AID 167); details: S. cerevisiae bub3 mutant strain, active compounds read high
Outline: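 Inhibition values come from growth of compound-treated mutant yeast normalised to vehicle-treated controls.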

[12] = NCI Yeast Anticancer Drug Screen. Data for the wt2 strain (AID 169);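 also: 0% = growth of vehicle-treated yeast cultures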; details: S. cerevisiae wt2 strain growth inhibition, active compounds read high
Outline: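 Yeast cells were exposed to test compounds, and growth inhibition was measured relative to vehicle-treated controls.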

[13] = NCI Yeast Anticancer Drug Screen. Data for the mlh1 strain (AID 171);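 also: 0% = growth of vehicle-treated control cultures of the same strain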; details: S. cerevisiae mlh1 strain growth inhibition, active compounds read high
Outline: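 Yeast carrying a defined genetic alteration in DNA damage repair or cell cycle control were exposed to test compounds. Growth inhibition was measured relative to vehicle-treated controls.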

[14] = NCI Yeast Anticancer Drug Screen. Data for the sgs1 strain (AID 173);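 also: 0% = growth of vehicle-only control cultures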; details: S. cerevisiae sgs1 mutant, active compounds read high
Outline: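 Yeast mutant strains carrying defined defects in DNA damage repair or cell cycle control were exposed to test compounds. Growth inhibition was scored against vehicle-treated controls.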

[15] = NCI Yeast Anticancer Drug Screen. Data for the mlh1 rad18 strain (AID 175); details: S. cerevisiae mlh1 rad18 strain growth inhibition, active compounds read high
Outline: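 Growth inhibition of the yeast strain was measured after compound exposure and expressed relative to vehicle-treated controls. The strain carries defined defects in DNA damage repair.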

[16] = NCI Yeast Anticancer Drug Screen. Data for the rad18 strain (AID 177); details: S. cerevisiae rad18 mutant growth inhibition, active compounds read high
Outline: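 Yeast carrying a defined DNA damage repair alteration were exposed to compounds. Growth inhibition was expressed relative to vehicle-treated controls.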

[17] = at 5.0 µM (retest, dose inferred, filed as 0.5)
[18] = at 50.0 µM (retest, dose inferred, filed as 5.0)

Q: With `COc1ccccc1C(=O)OCC1CCCN2CCCCC12` (stereo not drawn) as the compound, how does the growth inhibition ([1]; at 1.2 µM) read?
A: Its growth inhibition is 22%.

Q: And the growth inhibition ([1]; at 3.7 µM)?
A: The growth inhibition was 8%.

Q: And the growth inhibition ([1]; at 11.0 µM)?
A: Its growth inhibition is 57%.

Q: What about the growth inhibition ([1]; at 33.0 µM) of the same compound?
A: The growth inhibition was 76% (active).

Q: And the growth inhibition ([1]; at 100.0 µM)?
A: The growth inhibition was 97% (active).

Q: And the growth inhibition ([2]; at 1.2 µM)?
A: The growth inhibition was 0%.

Q: What about the growth inhibition ([2]; at 3.7 µM) of the same compound?
A: Its growth inhibition is -7%.

Q: And the growth inhibition ([2]; at 11.0 µM)?
A: Its growth inhibition is 7%.

Q: What about the growth inhibition ([2]; at 33.0 µM) of the same compound?
A: The growth inhibition was 76% (active).

Q: What about the growth inhibition ([2]; at 100.0 µM) of the same compound?
A: Its growth inhibition is 98% (active).

Q: And the growth inhibition ([3]; at 1.2 µM)?
A: Its growth inhibition is 4%.

Q: And the growth inhibition ([3]; at 3.7 µM)?
A: Its growth inhibition is -3%.

Q: And the growth inhibition ([3]; at 11.0 µM)?
A: The growth inhibition was 80% (active).

Q: What about the growth inhibition ([3]; at 33.0 µM) of the same compound?
A: Its growth inhibition is 97% (active).

Q: What about the growth inhibition ([3]; at 100.0 µM) of the same compound?
A: Its growth inhibition is 98% (active).

Q: And the growth inhibition ([4]; at 1.2 µM)?
A: The growth inhibition was 23%.

Q: And the growth inhibition ([4]; at 3.7 µM)?
A: Its growth inhibition is 15%.

Q: And the growth inhibition ([4]; at 11.0 µM)?
A: Its growth inhibition is 73% (active).

Q: And the growth inhibition ([4]; at 33.0 µM)?
A: The growth inhibition was 91% (active).

Q: And the growth inhibition ([4]; at 100.0 µM)?
A: The growth inhibition was 98% (active).

Q: What about the growth inhibition ([5]; at 1.2 µM) of the same compound?
A: Its growth inhibition is 8%.

Q: And the growth inhibition ([5]; at 3.7 µM)?
A: The growth inhibition was 8%.

Q: What about the growth inhibition [5, 17] of the same compound?
A: The growth inhibition was 21%.

Q: What about the growth inhibition ([5]; at 11.0 µM) of the same compound?
A: Its growth inhibition is 68%.

Q: And the growth inhibition ([5]; at 33.0 µM)?
A: Its growth inhibition is 97% (active).

Q: And the growth inhibition [5, 18]?
A: The growth inhibition was 99% (active).

Q: What about the growth inhibition ([5]; at 50.0 µM) of the same compound?
A: Its growth inhibition is 90.7% (active).

Q: What about the growth inhibition ([5]; at 100.0 µM) of the same compound?
A: Its growth inhibition is 97% (active).

Q: What about the growth inhibition ([6]; at 1.2 µM) of the same compound?
A: The growth inhibition was 0%.

Q: And the growth inhibition ([6]; at 3.7 µM)?
A: The growth inhibition was -6%.

Q: What about the growth inhibition [6, 17] of the same compound?
A: Its growth inhibition is 53%.

Q: And the growth inhibition ([6]; at 11.0 µM)?
A: Its growth inhibition is 0%.

Q: What about the growth inhibition ([6]; at 33.0 µM) of the same compound?
A: The growth inhibition was 56%.

Q: And the growth inhibition [6, 18]?
A: The growth inhibition was 99% (active).

Q: And the growth inhibition ([6]; at 50.0 µM)?
A: Its growth inhibition is 93% (active).

Q: And the growth inhibition ([6]; at 100.0 µM)?
A: Its growth inhibition is 98% (active).

Q: What about the growth inhibition ([7]; at 1.2 µM) of the same compound?
A: The growth inhibition was 10%.

Q: And the growth inhibition ([7]; at 3.7 µM)?
A: The growth inhibition was 17%.

Q: What about the growth inhibition ([7]; at 11.0 µM) of the same compound?
A: Its growth inhibition is 77% (active).

Q: And the growth inhibition ([7]; at 33.0 µM)?
A: The growth inhibition was 98% (active).

Q: And the growth inhibition ([7]; at 100.0 µM)?
A: Its growth inhibition is 99% (active).

Q: And the growth inhibition [8, 17]?
A: Its growth inhibition is -17%.

Q: What about the growth inhibition [8, 18] of the same compound?
A: The growth inhibition was 40%.

Q: And the growth inhibition ([8]; at 50.0 µM)?
A: The growth inhibition was 91.6% (active).

Q: And the growth inhibition ([9]; at 1.2 µM)?
A: Its growth inhibition is 8%.

Q: What about the growth inhibition ([9]; at 3.7 µM) of the same compound?
A: Its growth inhibition is -1%.

Q: And the growth inhibition ([9]; at 11.0 µM)?
A: Its growth inhibition is -12%.

Q: And the growth inhibition ([9]; at 33.0 µM)?
A: The growth inhibition was 63%.

Q: What about the growth inhibition ([9]; at 100.0 µM) of the same compound?
A: Its growth inhibition is 95% (active).

Q: What about the growth inhibition [10, 17] of the same compound?
A: Its growth inhibition is -9%.

Q: And the growth inhibition [10, 18]?
A: The growth inhibition was 8%.

Q: What about the growth inhibition ([10]; at 50.0 µM) of the same compound?
A: Its growth inhibition is 90.9% (active).

Q: And the growth inhibition ([11]; at 1.2 µM)?
A: The growth inhibition was -9%.

Q: What about the growth inhibition ([11]; at 3.7 µM) of the same compound?
A: The growth inhibition was -20%.

Q: And the growth inhibition [11, 17]?
A: Its growth inhibition is 7%.

Q: And the growth inhibition ([11]; at 11.0 µM)?
A: Its growth inhibition is 31%.

Q: And the growth inhibition ([11]; at 33.0 µM)?
A: Its growth inhibition is 97% (active).

Q: What about the growth inhibition [11, 18] of the same compound?
A: The growth inhibition was 91% (active).

Q: What about the growth inhibition ([11]; at 50.0 µM) of the same compound?
A: The growth inhibition was 90.8% (active).

Q: What about the growth inhibition ([11]; at 100.0 µM) of the same compound?
A: The growth inhibition was 97% (active).

Q: What about the growth inhibition ([12]; at 1.2 µM) of the same compound?
A: Its growth inhibition is -18%.

Q: What about the growth inhibition ([12]; at 3.7 µM) of the same compound?
A: Its growth inhibition is -5%.

Q: And the growth inhibition ([12]; at 11.0 µM)?
A: Its growth inhibition is 94% (active).

Q: And the growth inhibition ([12]; at 33.0 µM)?
A: Its growth inhibition is 96% (active).

Q: And the growth inhibition ([12]; at 100.0 µM)?
A: Its growth inhibition is 98% (active).

Q: What about the growth inhibition ([13]; at 1.2 µM) of the same compound?
A: The growth inhibition was 23%.

Q: What about the growth inhibition ([13]; at 3.7 µM) of the same compound?
A: The growth inhibition was 15%.

Q: And the growth inhibition ([13]; at 11.0 µM)?
A: Its growth inhibition is 73% (active).

Q: What about the growth inhibition ([13]; at 33.0 µM) of the same compound?
A: The growth inhibition was 91% (active).

Q: What about the growth inhibition ([13]; at 100.0 µM) of the same compound?
A: The growth inhibition was 98% (active).

Q: What about the growth inhibition ([14]; at 1.2 µM) of the same compound?
A: Its growth inhibition is 10%.

Q: And the growth inhibition ([14]; at 3.7 µM)?
A: Its growth inhibition is -15%.

Q: And the growth inhibition ([14]; at 11.0 µM)?
A: The growth inhibition was 62%.

Q: And the growth inhibition ([14]; at 33.0 µM)?
A: Its growth inhibition is 63%.

Q: What about the growth inhibition ([14]; at 100.0 µM) of the same compound?
A: Its growth inhibition is 98% (active).

Q: What about the growth inhibition [15, 17] of the same compound?
A: The growth inhibition was 60%.

Q: What about the growth inhibition [15, 18] of the same compound?
A: Its growth inhibition is 99% (active).

Q: And the growth inhibition ([15]; at 50.0 µM)?
A: The growth inhibition was 90.3% (active).

Q: And the growth inhibition ([16]; at 1.2 µM)?
A: Its growth inhibition is -5%.

Q: What about the growth inhibition ([16]; at 3.7 µM) of the same compound?
A: The growth inhibition was -21%.

Q: And the growth inhibition ([16]; at 11.0 µM)?
A: Its growth inhibition is 35%.

Q: And the growth inhibition ([16]; at 33.0 µM)?
A: Its growth inhibition is 95% (active).

Q: And the growth inhibition ([16]; at 100.0 µM)?
A: The growth inhibition was 97% (active).
